Data on 26 molecules can be found in PubChem BioAssay (Tox21).

Assay [1] in a line: qHTS assay to identify small molecule antagonists of the estrogen receptor beta (ER-beta) signaling pathway - cell viability counter screen (AID 1259382; active = well fitted curve in the direction sought with a large enough effect in the repeat runs; an effect the other way counts as inactive or inconclusive;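 also: HEK293T cells carrying ER-beta-UAS-bla reporter stimulated with estradiol; series mostly up to about 92 µM; nearly all actives have a fitted effect of over 55% in size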). In outline:
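Luminescent ATP read-out (CellTiter-Glo, 30 min, RT) taken in the same wells as the bla reporter assay. HEK293T ER-beta-UAS-bla cells in 2% charcoal-stripped FBS were exposed to compounds with 1nM E2 for 16 hr at 37C.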
(qHTS replaces the single test concentration by a dilution series.)

Assay [2] can be described thus: qHTS assay to identify small molecule agonists of the estrogen receptor alpha (ER-alpha) signaling pathway in the presence of an antagonist - cell viability counter screen (AID 1259386; active = well fitted curve in the direction sought with a large enough effect in the repeat runs; an effect the other way counts as inactive or inconclusive;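 also: series mostly up to about 92 µM; cells exposed to compounds for 22 h at 37 °C before the viability read; nearly all actives have a fitted effect of over 30% in size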). A digest of the protocol:
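Read-out: CellTiter-Fluor fluorescence after 1hr reagent incubation, measured in the same wells as the luciferase readout. VM7Luc4E2 cells were exposed to 15 compound concentrations with 10.0nM ICI-182,780 for 22hr at 37C.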

Assay [3] has as its target Progesterone receptor (Homo sapiens) (UniProt P06401). As to the kind of experiment: qHTS assay to identify small molecule agonists of the progesterone receptor (PR) signaling pathway (AID 1346784). Also: nearly all actives have a fitted effect of over 30% in size. Also: potency is read from the fitted curve at half-maximal effect. In outline: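 Agonist mode, quantitative HTS format in a HEK 293T line expressing a UAS-controlled beta-lactamase reporter; 16 hr compound exposure at 37C in 2% charcoal-stripped FBS, then LiveBLAzer B/G FRET fluorescence.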

Assay [4] has the same target. As to the kind of experiment: qHTS assay to identify small molecule antagonists of the progesterone receptor (PR) signaling pathway (AID 1346795; active = well fitted inhibition curve with a large enough effect in the signal ratio in the repeat runs, not every such curve was filed as active; the % refers to the signal ratio; also: potency is read from the fitted curve at half-maximal effect). A digest of the protocol:
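HEK293T PR-UAS-bla reporter cells in charcoal-stripped serum (2%) received compound after a 6 hr settling period, followed by R5020 agonist at 1 nM final; 16 hr incubation preceded the FRET substrate step and fluorescence measurement.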

The nature of assay [5]: qHTS assay to identify small molecule antagonists of the progesterone receptor (PR) signaling pathway - cell viability counter screen (AID 1346798; active = well fitted curve in the direction sought with a large enough effect in the repeat runs; an effect the other way counts as inactive or inconclusive; also: series mostly up to about 92 µM; nearly all actives have a fitted effect of over 50% in size). In outline: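 Same-well multiplex: after 16 hr at 37C with compound and R5020 stimulation, HEK293T cells carrying a UAS-bla reporter received LiveBLAzer substrate (2 hr RT), then CellTiter-Glo (30 min RT) for luminescent viability.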

Assay [6] is described as follows: qHTS assay to identify small molecule agonists or antagonists of the thyroid stimulating hormone receptor (TSHR) signaling pathway - wild type cell line counter screen (AID 1259384). In outline: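 Counter screen in untransfected Hek293: compounds (15-point titration, triplicate) plus phosphodiesterase inhibitor Ro20-1724 added after 18 h plating; 30 min RT. Intracellular cAMP via competitive d2/cryptate immunoassay, 1 h incubation.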

Assay [7] deals with Thyrotropin receptor (Homo sapiens) (UniProt P16473). Kind of assay: qHTS assay to identify small molecule antagonists of the thyroid stimulating hormone receptor (TSHR) signaling pathway (AID 1259385). Also: nearly all actives have a fitted effect of over 20% in size. A digest of the protocol:
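Antagonist mode: compound-treated TSHR-expressing HEK293 cells were stimulated with 1.5 ng/mL TSH (final) in presence of Ro20-1724 for 30 min at RT. HTRF cAMP detection after 1 h; each compound tested at 15 concentrations, triplicate.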

The nature of assay [8]: qHTS assay to identify small molecule agonists of the progesterone receptor (PR) signaling pathway - cell viability counter screen (AID 1346799). Also: nearly all actives have a fitted effect of over 45% in size. A digest of the protocol: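 Counter screen for cytotoxicity: compound-treated PR-UAS-bla HEK293T cells (16 hr, 37C, 5% CO2) were assayed with CellTiter-Glo, luminescence measured after 30 min at room temperature.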
For assay [9], the target named is Estrogen receptor (Homo sapiens) (UniProt P03372). As to the kind of experiment: qHTS assay to identify small molecule agonists of the estrogen receptor alpha (ER-alpha) signaling pathway in the presence of an antagonist (AID 1259383). Also: top concentration of the series differs between compounds; nearly all actives have a fitted effect of over 15% in size. In outline: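 Luciferase luminescence (ONE-Glo, 30min at room temperature) measured in VM7Luc4E2 cells after 22hr compound exposure at 15 concentrations, with 10.0nM ICI-182,780 final present; cells express endogenous ER-alpha and carry four EREs upstream of luciferase.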
Chain of Estrogen receptor (Homo sapiens) (P03372 whole entry, looked up): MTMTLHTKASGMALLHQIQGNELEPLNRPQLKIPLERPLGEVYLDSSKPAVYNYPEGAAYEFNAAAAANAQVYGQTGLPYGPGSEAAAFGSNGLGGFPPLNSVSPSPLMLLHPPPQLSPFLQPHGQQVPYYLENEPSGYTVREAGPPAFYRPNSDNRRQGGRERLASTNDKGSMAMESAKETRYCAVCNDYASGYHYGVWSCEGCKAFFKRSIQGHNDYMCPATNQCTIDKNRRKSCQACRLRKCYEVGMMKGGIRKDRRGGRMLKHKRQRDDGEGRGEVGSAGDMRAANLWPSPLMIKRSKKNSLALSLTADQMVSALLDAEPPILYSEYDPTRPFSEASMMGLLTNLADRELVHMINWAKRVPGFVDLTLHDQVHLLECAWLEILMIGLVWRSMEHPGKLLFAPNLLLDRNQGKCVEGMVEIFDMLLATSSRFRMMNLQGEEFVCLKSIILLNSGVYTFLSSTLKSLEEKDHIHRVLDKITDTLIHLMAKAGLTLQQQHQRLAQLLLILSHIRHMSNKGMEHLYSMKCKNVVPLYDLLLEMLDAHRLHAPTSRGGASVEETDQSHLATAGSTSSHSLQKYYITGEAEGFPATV

SMILES strings stand for the structures. A number with no mark means an inactive call. Records with an inconclusive call do not appear. Activity calls are given as the source filed them. Unless noted, calls follow the shape of the full dose curve.
% is scaled to controls: 0 for no effect and ±100 for the full control effect.

Chain of Thyrotropin receptor (Homo sapiens) (P16473 whole entry, looked up): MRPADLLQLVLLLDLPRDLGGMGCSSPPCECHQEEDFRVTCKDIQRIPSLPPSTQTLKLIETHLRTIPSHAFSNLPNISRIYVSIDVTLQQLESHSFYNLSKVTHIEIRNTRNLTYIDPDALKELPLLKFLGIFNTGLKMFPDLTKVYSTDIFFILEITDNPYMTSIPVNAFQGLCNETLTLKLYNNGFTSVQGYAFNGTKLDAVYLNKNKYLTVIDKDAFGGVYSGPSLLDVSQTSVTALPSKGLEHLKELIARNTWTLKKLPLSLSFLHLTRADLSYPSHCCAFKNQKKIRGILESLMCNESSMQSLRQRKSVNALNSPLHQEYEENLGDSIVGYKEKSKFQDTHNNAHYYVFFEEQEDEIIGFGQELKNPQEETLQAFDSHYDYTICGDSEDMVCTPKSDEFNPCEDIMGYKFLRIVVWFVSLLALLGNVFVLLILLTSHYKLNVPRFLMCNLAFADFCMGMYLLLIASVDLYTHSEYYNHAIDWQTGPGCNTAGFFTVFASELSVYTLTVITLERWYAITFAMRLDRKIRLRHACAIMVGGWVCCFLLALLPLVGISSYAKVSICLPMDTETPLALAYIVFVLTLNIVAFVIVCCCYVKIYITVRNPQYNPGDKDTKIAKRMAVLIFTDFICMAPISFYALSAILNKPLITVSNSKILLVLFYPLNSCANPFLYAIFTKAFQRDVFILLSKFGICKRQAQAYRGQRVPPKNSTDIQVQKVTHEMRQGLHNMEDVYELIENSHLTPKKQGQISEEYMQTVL
Chain of Progesterone receptor (Homo sapiens) (P06401 whole entry, looked up): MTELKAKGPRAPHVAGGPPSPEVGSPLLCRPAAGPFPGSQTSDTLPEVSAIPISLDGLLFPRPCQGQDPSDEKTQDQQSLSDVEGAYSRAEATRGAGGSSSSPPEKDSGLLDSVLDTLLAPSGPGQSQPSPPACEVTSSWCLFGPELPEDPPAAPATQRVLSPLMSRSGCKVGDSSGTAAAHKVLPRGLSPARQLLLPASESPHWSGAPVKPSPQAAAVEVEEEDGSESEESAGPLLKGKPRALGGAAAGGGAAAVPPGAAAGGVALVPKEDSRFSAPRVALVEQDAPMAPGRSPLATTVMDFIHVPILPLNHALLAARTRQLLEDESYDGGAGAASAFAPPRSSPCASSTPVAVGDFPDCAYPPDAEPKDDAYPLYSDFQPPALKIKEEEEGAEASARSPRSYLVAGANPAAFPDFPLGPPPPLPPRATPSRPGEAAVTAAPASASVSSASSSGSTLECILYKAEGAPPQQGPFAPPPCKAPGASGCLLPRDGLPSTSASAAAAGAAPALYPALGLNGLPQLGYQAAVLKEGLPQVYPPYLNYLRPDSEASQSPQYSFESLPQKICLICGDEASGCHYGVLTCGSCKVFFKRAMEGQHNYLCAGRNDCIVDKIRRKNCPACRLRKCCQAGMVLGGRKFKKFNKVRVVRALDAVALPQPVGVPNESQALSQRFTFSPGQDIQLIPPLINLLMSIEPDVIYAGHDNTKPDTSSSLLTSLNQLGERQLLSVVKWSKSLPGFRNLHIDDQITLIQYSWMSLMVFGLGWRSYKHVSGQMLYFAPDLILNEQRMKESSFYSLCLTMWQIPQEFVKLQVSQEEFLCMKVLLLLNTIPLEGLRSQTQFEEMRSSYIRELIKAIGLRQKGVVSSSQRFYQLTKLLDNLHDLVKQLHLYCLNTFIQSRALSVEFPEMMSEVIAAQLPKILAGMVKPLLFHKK

In the case of `NS(=O)(=O)c1ccccc1OC(F)(F)F`, the molecule was classed as inactive in assay [1]. The Potency entry in assay [2], in assay [3], in assay [4] and in [5] was “inactive” throughout.
With `C=C(C)[C@@H]1CC[C@@H](C)C[C@@H]1O`, the result in assay [1], in assay [6] and in assay [7] was inactive. In addition, the Potency entry in assay [2], in [3], in assay [4], in assay [5] and in assay [8] was “inactive” each time.
On to `CN(C1CCCCC1)S(=O)(=O)c1ccccc1N`, for which the result in assay [1], in [6] and in assay [7] was inactive. Further, the Potency entry in [2], in [3], in assay [5] and in [8] was “inactive” each time. In assay [4], the Potency is 17.2 µM (active).
`CC(C)COC(=O)CCCCC(=O)OCC(C)C`: the molecule was called inactive in assay [1], in assay [6] and in [7]. In addition, the Potency result in [2], in [3], in assay [4] and in [8] was “inactive” throughout.
`C[C@@H]1C[C@H]2[C@@H]3C[C@H](F)C4=CC(=O)C=C[C@]4(C)[C@@]3(F)[C@@H](O)C[C@]2(C)[C@@]1(O)C(=O)CO`: the outcome in assay [1], in assay [6] and in [7] was inactive. Further, the Potency entry in assay [2] and in [5] was “inactive” throughout. For the same molecule, the Potency in [3] is 5.96 µM (active).
For the molecule `O=C(c1ccc2c(c1)C(=O)OC2=O)c1ccc2c(c1)C(=O)OC2=O`, the result in [1], in [6] and in assay [7] was inactive. The Potency result in assay [2], in [3], in assay [4], in assay [5] and in assay [8] was “inactive” in each case.
In the case of `SCCSCCS`, the outcome in [1], in [6] and in assay [7] was inactive. For the same molecule, the Potency entry in [2], in assay [3], in assay [4], in assay [5] and in assay [8] was “inactive” in each case.
On to `C=C[C@@H](C)CCC=C(C)C`, for which the molecule was classed as inactive in assay [1], in [6] and in assay [7]. Moreover, the Potency entry in assay [2], in assay [3], in [4], in assay [5] and in assay [8] was “inactive” each time.
As to `COCCOCCOCCOC`, in assay [1], the call was inactive. Also, the Potency result in [2], in assay [3], in assay [4] and in [5] was “inactive” in each case.
Consider `C=CCOc1cc(Cl)ccc1C(=O)NCCN(CC)CC`, for which the call in assay [1], in [6] and in assay [7] was inactive. Besides, the Potency result in [2], in assay [3], in assay [4], in assay [5] and in assay [8] was “inactive” in each case.
On to `CC(=O)OCCCc1ccccc1`, for which the molecule was called inactive in assay [1], in [6] and in assay [7]. Further, the Potency entry in [2], in assay [3], in [4], in assay [5] and in [8] was “inactive” in each case.
For `CCOc1ccc(NC(=O)OC(C)C)cc1OCC`, the call in assay [1] was inactive. Also, the Potency entry in assay [2], in assay [3] and in assay [4] was “inactive” throughout.
As for `c1ccccc1`, the molecule was called inactive in assay [1], in [6] and in assay [7]. Besides, the Potency entry in assay [2], in [4], in assay [5] and in assay [8] was “inactive” each time.
Consider `CCC(C)(CCC(C)C)C(=O)[O-].CCC(C)(CCC(C)C)C(=O)[O-].[Zn+2]` (centres undefined), for which, in assay [1], the result was inactive. Moreover, the Potency result in assay [2], in [3], in assay [4], in assay [5] and in [8] was “inactive” throughout.
Turning to `C=COCCOCCOC=C`, the result in [1] was inactive. For the same molecule, the Potency result in [2], in assay [3], in [4], in assay [5] and in assay [8] was “inactive” in each case.
For the molecule `O=c1cc(O)c(Cl)c[nH]1`, the result in [1], in [6] and in assay [7] was inactive. Besides, the Potency result in assay [2], in assay [5] and in assay [8] was “inactive” each time.
Regarding `CCCCC/C=C/CC(=O)OC`, the result in assay [1], in assay [6] and in assay [7] was inactive. Further, the Potency entry in assay [2], in assay [3], in [5] and in assay [8] was “inactive” in each case.
With `O=C1CC[C@H](C(=O)N2CCCCC2)N1`, the outcome in assay [9], in assay [6] and in [7] was inactive. The Potency entry in assay [2], in assay [5] and in assay [8] was “inactive” in each case.
Consider `Nc1c(NC/C=C\COc2cc(CN3CCCCC3)ccn2)c(=O)c1=O`, for which, in assay [6], the cAMP activity change was -0.455% [at 18.9 µM]. Further, the activity change, negative = inhibition was -4.41% [at 19 µM] in assay [7] and 9.62% [at 18.9 µM] in [4]. In addition, the activation in assay [3] is 1.78% [at 19 µM]. For the same molecule, the activity change, negative = cytotoxicity in assay [8] was -2.25% [at 19 µM].
As for `CC(C)(C)c1ccc(C=O)cc1`, the outcome in assay [9], in [6] and in assay [7] was inactive. Moreover, the Potency entry in assay [2], in assay [3], in assay [4], in assay [5] and in [8] was “inactive” in each case.
For the molecule `C=C[Si](C)(C)O[Si](C)(C)C=C`, the result in [9], in [6] and in [7] was inactive. Moreover, the Potency result in assay [2], in assay [3], in assay [4] and in assay [5] was “inactive” in each case.
For `CCOC(=O)CCc1ccccc1`, the outcome in assay [6] and in [7] was inactive. Also, the Potency entry in assay [2], in assay [3], in assay [4] and in assay [8] was “inactive” each time.
`Cc1ccc(S(=O)(=O)NC(=O)NC2CCCCCCC2)cc1`: the call in assay [6] and in [7] was inactive. For the same molecule, the Potency entry in [2], in assay [3], in [4], in assay [5] and in assay [8] was “inactive” in each case.
Take `CCOC(=O)CC(CC(=O)OCC)(OC(C)=O)C(=O)OCC`: in [1], the result was inactive. For the same molecule, the Potency result in assay [2], in assay [3], in [4] and in assay [8] was “inactive” in each case.
On to `CCC1COC(=O)O1` (centres undefined), for which the outcome in assay [9], in assay [6] and in assay [7] was inactive. The Potency entry in [2], in assay [3], in assay [4], in assay [5] and in assay [8] was “inactive” each time.
With `Nc1nc(=O)n([C@@H]2O[C@H](CO)[C@@H](O)[C@@H]2F)cc1I`, the outcome in assay [9], in assay [6] and in [7] was inactive. The Potency entry in [2], in assay [3], in assay [4] and in [8] was “inactive” each time.
